Assay outcomes (PubChem)
gsp antagonist = antagonists of gsp mutant (McCune-Albright syndrome); AID 624288; gsp-mutant cells, cAMP HTRF, 30 min; 0.4% of 340,000 active; Potency, µM (series often up to 76.9 µM), inactives show at the highest dose activity change, negative = inhibition, usual class: inhibitors; calls by dose curve; cell line not stated here;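 also: intracellular cAMP measured with PDE inhibitor Ro 20-1724 present during compound exposure; potency is read from the fitted curve at half-maximal effect; % is scaled to controls: 0 for no effect and ±100 for the full control effect; nearly all actives have a fitted effect of over 65% in size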
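Cells, 2000/well, grown 16–24 h in DMEM 10% FBS with 0.5 mg/ml G418, then compounds plus […] (300 uM addition stock), 30 min at 37C. cAMP read by HTRF (cAMP-d2 and anti-cAMP antibody-K in lysis buffer) after 30 min RT.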
IL2 activator = IL-2 activation. IL-2 activation reporter assay, cell-based qHTS; stimulated with anti-CD3/CD4/CD28 beads; in transgenic mouse T cells. activation, % (series mostly up to about 46 µM). 0.065% of 360,000 active. AID 652025; in the data active = activation above about 50%; inconclusive = mostly about 30% to 49%; also: 0% is about no effect
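Readout is EGFP and DsRed signal by fluorescent plate cytometry after 18 h at 37 degrees C. Transgenic mouse T cells (750/well) received compound for 60 min before bead stimulation (anti-CD3, anti-CD4, anti-CD28); memory T cells served as non-tolerant control.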
gsp ag = activates gsp, the McCune-Albright syndrome mutation; AID 624287; gsp mutant cells, cAMP HTRF, 30 min; Potency, µM (top dose mostly 76.9 µM), for inactives: at the highest dose activation (cAMP increase), most hits filed as activators; 0.13% of 340,000 active; active = well fitted activation curve with a large enough effect; inconclusive = small, poorly fitted or top-dose-only effect, or another doubt; inactive = no such curve, though single readings can be large or run the other way; cell line not stated here;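 also: phosphodiesterase inhibitor Ro 20-1724 added with compounds to block cAMP breakdown; potency is read from the fitted curve at half-maximal effect; nearly all actives have a fitted effect of over 60% in size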
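Cells stably selected in G418 were plated at 2000/well, grown 16-24 hr, then given compounds in DMSO with the PDE inhibitor […] (300 uM solution added) for 30 min at 37C; cAMP was read by HTRF.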
BRCA1 expr up = BRCA1 expression activation; Potency, µM (series often up to 46.1 µM), without a hit: top-dose activation, usual class: activators; 1.1% of 380,000 active; MCF7-BRCA1-FFLuc reporter, luminescence, 48 h; response scale: scaled: vehicle 0%, 10 µM genistein 100%; also: potency is read from the fitted curve at half-maximal effect; nearly all actives have a fitted effect of over 80% in size
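MCF7-BRCA1-FFLuc, 2000 cells/well; 2 h attach, 37 °C/5% CO2; compound 48 h; luciferase substrate 15 min; luminescence end-point. Norm. to genistein 10 microM max activation and DMSO; concentration-response curves fitted.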
mIDH1 inhibitor = inhibitors of human mutant IDH1 R132H; IDH1-R132H enzyme, NADPH consumption, diaphorase/resazurin fluorescence; Potency, µM (titrated, usually from 76.6 µM), for inactives: at the top dose activity change, negative = inhibition, hits mostly inhibitors; 0.093% of 390,000 active; also: potency is read from the fitted curve at half-maximal effect; % is scaled to controls: 0 for no effect and ±100 for the full control effect; nearly all actives have a fitted effect of over 65% in size
Target sequence (O75874 whole entry R132H, stated change not applied): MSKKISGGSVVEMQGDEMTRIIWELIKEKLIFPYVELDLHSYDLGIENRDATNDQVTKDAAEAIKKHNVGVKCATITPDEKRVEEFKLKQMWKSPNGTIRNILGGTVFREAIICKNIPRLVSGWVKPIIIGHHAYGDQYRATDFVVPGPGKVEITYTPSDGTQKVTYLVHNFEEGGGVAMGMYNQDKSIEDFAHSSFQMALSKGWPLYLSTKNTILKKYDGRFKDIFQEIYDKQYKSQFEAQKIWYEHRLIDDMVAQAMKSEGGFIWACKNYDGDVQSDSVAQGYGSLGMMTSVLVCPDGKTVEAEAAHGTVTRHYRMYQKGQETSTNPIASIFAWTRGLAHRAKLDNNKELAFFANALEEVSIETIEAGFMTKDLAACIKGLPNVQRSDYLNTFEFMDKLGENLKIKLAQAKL
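IDH1-R132H (0.5 ug/mL dispensed) in pH 7.5 Tris buffer was preincubated 30 min with compound, then given a substrate mix of 0.016 mM NADPH and 2 mM alpha-KG for 80 min at room temperature; remaining NADPH was read by diaphorase/resazurin fluorescence.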
* hit, by the source's call; u = inconclusive; x = no result shown; [ ] = remark or other dose. In the library only some 1.5% were active in any assay of this set; here they are far more common. Unless noted, calls follow the shape of the dose curve; as a rule, active = well fitted curve in the direction sought with a large enough effect; inconclusive = small, poorly fitted or top-dose-only effect, or another doubt; inactive = no such curve, though single readings can be large; an effect the other way counts as inactive or inconclusive.

SMILES | gsp antagonist | IL2 activator | gsp ag | BRCA1 expr up | mIDH1 inhibitor
CN1c2ccsc2C(O)=C(C(=S)Nc2ccc(F)c(Cl)c2)S1(=O)=O | 35.5µM* | -1.5 | -23.3% | -31.8% | -11.3%
COc1ccc(CN2CCCCCC2)cc1OC | 3.9% | -0.3 | -9.6%[15.4 µM] | -31.6% | 8.0%
COc1ccc(NC(=O)c2ccc(=O)oc2)cc1 | -4.9% | 1.2 | -31.0% | 25.9% | 3.8%
CCOC(=O)N/N=C/c1ccc(Oc2ccccc2)cc1 | 1.4% | 1.1 | 14.5% | u | 10.7%
Clc1cccc(Cl)c1/C=C/c1nc2ccccc2[nH]1 | 28.2µM* | -3.7 | -1.1% | -81.0% | 2.4%
CC(=O)Oc1ccc2c(=O)c(-c3ccccc3)coc2c1 | -11.9% | -0.7 | 5.8%[15.4 µM] | 7.94µM* | -4.3%
O=C(CN1CCN(Cc2ccc3c(c2)OCO3)CC1)Nc1cc(S(=O)(=O)N2CCCC2)ccc1Cl | -7.1% | -3.3 | -16.7%[15.4 µM] | -63.6% | 13.9%
O=C(Nc1ccc2c(c1)OCO2)c1cccc(Cl)c1 | -17.5% | -0.8 | 1.0% | 11.2µM* | 3.9%
O=C(CSc1ncnc2nc[nH]c12)c1ccccc1 | -15.4% | -0.5 | -4.5% | 73.3% | -1.3%
COc1ccc(OC)c(/C=C2\C=Cc3ccccc32)c1 | x | x | x | -45.7% | x
CCOc1ccc2nc(N3CCCC(C(=O)NCc4ccc(OC)cc4)C3)sc2c1 (configuration not stated) | x | x | x | x | -10.4%
CCOc1ccc(NS(=O)(=O)c2ccc(NS(C)(=O)=O)cc2)cc1 | 9.7% | -0.4 | -15.8% | 1.2% | 6.2%
CSC(=S)N/N=C/c1ccc(N(C)C)cc1 | 4.4% | -4.3 | -17.1% | 0.3% | 0.5%
CC(C)(C)/C(O)=C/c1nc2ccccc2oc1=O | -6.1% | -1.6 | -2.7%[15.4 µM] | -21.4% | 2.7%
O=C(CSc1nnc(-c2ccccc2)o1)N1CCCCC1 | -2.4% | 1.8 | -0.2% | 3.16µM* | 4.7%
Cc1ccc(NC(=O)c2c(C)oc3ccc(O)c(CN4CCCCC4)c23)c(C)c1 | x | x | x | x | 10.6%
CCOc1ccc(/C=N/n2cnnc2)cc1 | 4.6% | -1.7 | -41.5% | 1.8% | 2.8%
CCSc1nnc(NC(=O)COc2ccccc2[N+](=O)[O-])s1 | 0.6% | 2.0 | 3.1% | 84.9% | 4.1%
CN(C)/C=C1/Oc2c(ccc3ccccc23)C1=O | 5.2% | 1.4 | 3.6%[15.4 µM] | 4.9% | 17.4%
CC1(C(=O)NCc2cccnc2)CCN1C(=O)c1cccc(F)c1 (configuration not stated) | x | 0.8 | x | 16.4% | x
Cc1ccc(Cc2cn3cc(-c4ccc(F)cc4)nc3s2)cc1 | x | x | x | 2.24µM* | 15.9%
N#CCC(=O)N/N=C/c1cccc(Oc2ccccc2)c1 | -0.9% | 1.6 | -22.1% | -10.5% | 8.1%
COc1ccccc1-c1noc(-c2cc(OC)c(OC)c(OC)c2)n1 | 16.3% | -3.5 | 21.4% | -55.2% | 6.9%
O=S(=O)(NCCSc1nnnn1-c1ccccc1)c1ccc(F)cc1 | x | x | x | 3.9% | 8.0%
CCc1cc(C(=O)/C=C/c2cc3c(cc2C)OCCO3)c(O)cc1O | x | x | x | 7.9% | x
SMILES | gsp antagonist | IL2 activator | gsp ag | BRCA1 expr up | mIDH1 inhibitor
CCOC(=O)N1CCN(C(=O)CSCc2ccc(Cl)cc2)CC1 | -10.8%[15.4 µM] | -0.3 | 2.2% | 42.2% | 3.0%
COC(=O)c1c(NC(=O)CC2Nc3ccccc3NC2=O)sc(C)c1C (configuration not stated) | 9.3% | 184.7* | -44.1% | -43.3% | -0.8%
COc1cc2c3nnc(-c4ccc(F)cc4)c-3cn(Cc3cccc(C)c3)c2cc1OC | 1.5% | 217.8* | u | -9.5% | -3.1%
CCC(=O)N1CCN(c2ccccc2NC(=O)c2ccc(-c3cccc([N+](=O)[O-])c3)o2)CC1 | 5.62µM* | -3.1 | -0.6%[15.4 µM] | -21.4% | -13.1%
CC(=O)Nc1cc([N+](=O)[O-])cc(NC(C)=O)c1NC(C)=O | x | x | x | 0.0% | x
CCOc1cc(N2CCOCC2)c(OCC)cc1NC(=O)c1c(-c2ccccc2)noc1C | -9.2% | -0.3 | -23.8% | -19.1% | 31.0%
Clc1ccc(-c2noc(CSc3nnc(-c4ccncc4)n3-c3ccccc3)n2)cc1 | 31.6µM* | -0.9 | -34.7% | -66.8% | -1.0%
Cn1c(-c2ccc(F)cc2)cc2onc(-c3c(F)cccc3Cl)c2c1=O | -10.4% | -0.2 | x | 2µM* | 7.9%
COc1cc(NS(=O)(=O)c2ccc(C)cc2C)cc(OC)c1OC | 35.5µM* | -0.5 | u | -83.4% | 5.4%
C=C(CN(C)C)C(=O)c1ccc(C)cc1C | 50.1µM* | -6.2 | 27.3% | -92.7% | -2.5%
CCOC(=O)N/N=C\c1ccccc1OC/C=C/c1ccccc1 | -9.5% | -4.6 | 21.1% | 3.98µM* | 0.0%
C/C(=N\Nc1nccnc1Cl)c1ccc(F)cc1 | x | 1.5 | -3.2%[15.4 µM] | 8.91µM* | 0.7%
COc1ccc(-c2csc(NC(=O)CSc3n[nH]c(C)n3)n2)cc1 | 35.5µM* | -0.2 | 6.2% | 81.3% | 1.7%
Nc1ccc(Oc2cc(N)cc(Oc3ccccc3)c2)cc1 | -3.5% | 0.7 | -27.4%[15.4 µM] | 7.08µM* | -6.5%
COc1cccc(NC(=O)C(C)C)c1 | 10.4% | 0.6 | -2.7% | -0.6% | -7.1%
Cc1ccc(C(=O)NCCc2ccccc2)cc1S(=O)(=O)N1CCOCC1 | -13.4% | 0.2 | -0.7% | 11.2µM* | 3.9%
O=C(O)c1cc(-c2cccs2)nc2ccc(F)cc12 | -18.0% | 3.1 | 25.1µM* | 0.7% | 4.4%
CCCCNC(=O)C1(C)CCCCN1C(=O)c1ccc2ccccc2n1 (configuration not stated) | x | -0.7 | x | 9.2% | x
CCCCCc1nc(-c2nonc2N)no1 | 0.1% | 0.1 | 7.3% | 8.0% | 0.7%
Cc1nc(Nc2ccccc2C(F)(F)F)sc1C(=O)N(C)C | -10.4% | -1.0 | -33.1% | 10µM* | 17.5%
O=C(Nc1ccsn1)c1ccc(Cl)cc1Cl | -9.8% | -0.5 | 17.0% | 2.51µM* | -5.8%
COc1ccc(C(=O)Nc2ccc(N3CCN(C)CC3)cc2)cc1 | 1.2% | 0.8 | -28.2% | 2.24µM* | 14.7%
CCOc1ccc(C(=O)Nc2ccc(N3CCN(C)CC3)cc2)cc1 | 4.0% | -0.1 | u | 48.2% | 0.0%
O=C(CCSc1ccccc1)NC1CCCCCC1 | -11.8% | 0.4 | 36.3%[15.4 µM] | 7.08µM* | 0.9%
Cn1c(=O)c2[nH]c(CCCc3ccc([N+](=O)[O-])cc3)nc2n(C)c1=O | 8.4% | -0.1 | 15.8µM* | -23.0% | 2.3%
O=C(N/N=C1\C/C(=N\NC(=O)c2ccncc2)c2ccccc21)c1ccncc1 | -15.1% | -2.0 | 25.1µM* | -51.4% | -2.2%
Cc1nn(-c2ccccc2)c(C)c1C(=O)OCC(=O)Nc1ccccc1F | -9.4% | 0.6 | -27.8% | 3.0% | -3.4%
Cc1c(C(=O)N2CCN(C)CC2)oc2ccc(Br)cc12 | 1.5% | 0.0 | 17.3% | 12.6µM* | -9.6%
